The source of these data is PubChem BioAssay (NCATS).

Values joined by “and” are separate entries in the source; they are usually repeats but may differ in a detail not shown here. Identical values can stand only once. Records with an inconclusive call do not appear. Entries that show only a call come without a potency. Active and inactive are the calls of the source. Calls come from the whole dose curve; as a rule, active = well fitted inhibition curve with a large enough effect; inconclusive = small, poorly fitted or top-dose-only effect; inactive = flat fitted curve, though single readings scatter.
Potency is the fitted concentration of half-maximal effect.

Chain of Ubiquitin carboxyl-terminal hydrolase 1 (Homo sapiens) (O94782 whole entry, looked up): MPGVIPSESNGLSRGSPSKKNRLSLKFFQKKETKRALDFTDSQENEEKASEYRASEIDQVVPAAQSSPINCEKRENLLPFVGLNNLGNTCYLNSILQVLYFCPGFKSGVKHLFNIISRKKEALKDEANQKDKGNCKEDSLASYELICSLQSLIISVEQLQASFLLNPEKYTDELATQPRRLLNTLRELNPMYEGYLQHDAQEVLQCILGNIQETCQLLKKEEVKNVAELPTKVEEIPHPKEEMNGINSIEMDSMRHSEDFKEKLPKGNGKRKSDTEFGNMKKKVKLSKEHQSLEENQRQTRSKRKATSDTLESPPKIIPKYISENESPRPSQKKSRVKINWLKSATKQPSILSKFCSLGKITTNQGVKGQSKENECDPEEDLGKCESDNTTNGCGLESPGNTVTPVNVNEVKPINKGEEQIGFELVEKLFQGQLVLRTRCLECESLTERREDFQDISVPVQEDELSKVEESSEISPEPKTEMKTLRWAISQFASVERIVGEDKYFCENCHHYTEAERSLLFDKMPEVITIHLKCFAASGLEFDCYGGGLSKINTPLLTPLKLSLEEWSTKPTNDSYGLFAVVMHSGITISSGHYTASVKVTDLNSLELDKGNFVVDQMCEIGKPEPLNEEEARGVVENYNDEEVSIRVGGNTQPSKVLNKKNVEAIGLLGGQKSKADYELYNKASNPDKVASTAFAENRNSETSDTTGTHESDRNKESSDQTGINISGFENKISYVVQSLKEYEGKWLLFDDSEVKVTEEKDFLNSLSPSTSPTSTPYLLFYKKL

The test has as its target Ubiquitin carboxyl-terminal hydrolase 1 (Homo sapiens) (UniProt O94782). Put plainly: Inhibitors of USP1/UAF1: Pilot qHTS (AID 504865). Note: nearly all actives have a fitted effect of over 35% in size. The settings on record: purified USP1/UAF1, Ub-rhodamine cleavage fluorescence; series mostly up to 114 µM. The essentials:
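Kinetic fluorescence assay: 1nM USP1/UAF1, 15 min compound preincubation, then 150nM Ub-Rho; 480/540 nm.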
In general terms: Quantitative high-throughput screening tests each substance at several concentrations.
In the case of `Cn1c(=O)c2[nH]c(Br)nc2n(C)c1=O`, the Potency result was “inactive”.

With `O=C1C(O)=C(O)C(=O)C(O)=C1O`, the Potency is 50.1 µM (active).

`Cc1cc(C)cc(OCC2CNC(=O)O2)c1` (centres undefined): the Potency entry is “inactive”.

Regarding `O=S(=O)(O)c1ccc(O)cc1`, the Potency entry was “inactive”.

On to `CC(C)Cn1cnc2c1c(=O)n(C)c(=O)n2C`, for which the Potency result was “inactive”.

As to `CCCN(CCC)S(=O)(=O)c1ccc(C(=O)O)cc1`, the Potency result was “inactive”.

As to `COc1cc(C(=O)NCc2ccc(OCCN(C)C)cc2)cc(OC)c1OC`, the Potency entry was “inactive”.

For `CC(C)Cc1ccc(CC(=O)O)cc1`, the Potency result was “inactive”.

Consider `CCOc1ccccc1C(N)=O`, for which the Potency result was “inactive”.

Regarding `O=C(O)CCC(=O)Nc1ccc(S(=O)(=O)Nc2nccs2)cc1`, the Potency entry was “inactive”.

Turning to `O=C(O)CCNC(=O)c1ccccc1`, the Potency result was “inactive”.

Consider `Nc1ccc(C(=O)NCC(=O)O)cc1`, for which the Potency result was “inactive”.

For the compound `CCCCNc1ccc(C(=O)OCCOCCOCCOCCOCCOCCOCCOCCOCCOC)cc1`, the Potency entry is “inactive”.

Consider `COc1cc(C(=S)N2CCOCC2)ccc1O`, for which the Potency entry is “inactive”.

On to `C=CCN1CCc2nc(N)sc2CC1`, for which the Potency result is “inactive”.

Regarding `Oc1c(Cl)cc(Cl)c(Cl)c1Cc1c(O)c(Cl)cc(Cl)c1Cl`, the Potency is 79.4 µM (active) and 31.6 µM (active).

On to `Cc1cc(-c2ccccc2)nnc1NCCN1CCOCC1`, for which the Potency result is “inactive”.

With `CC1CCc2c(N3CCC(O)CC3)c(F)cc3c(=O)c(C(=O)O)cn1c23` (centres undefined), the Potency result was “inactive”.

In the case of `O=C(O)C1(C(=O)O)CCC1.[NH2-].[NH2-].[Pt+2]`, the Potency entry is “inactive”.

For the compound `CC(C)(C)CC(C)(C)c1ccc(O)c(-n2nc3ccccc3n2)c1`, the Potency result was “inactive”.

On to `C/C=C/C=N/NC(=O)c1ccncc1`, for which the Potency entry is “inactive”.

For `CC(=O)Nc1ccc(S(=O)(=O)Nc2ccc([N+](=O)[O-])cc2)cc1`, the Potency entry was “inactive”.

In the case of `CC(C)(Cc1c[nH]c2ccccc12)NCC(O)COc1ccccc1C#N` (centres undefined), the Potency result is “inactive”.

With `CC(C)[N+](C)(C)CC(O)COc1cccc2ccccc12` (centres undefined), the Potency entry is “inactive”.

With `OCc1ccccn1`, the Potency entry is “inactive”.

In the case of `Nc1nc(N)c(-c2ccccc2)s1`, the Potency entry is “inactive”.

Consider `Cc1cc(CC(=O)O)c(C)n1-c1ccc(Cl)cc1`, for which the Potency entry is “inactive”.

For the compound `O=C(O)c1ccc(S(=O)(=O)N(Cl)Cl)cc1`, the Potency result was “inactive”.

Take `CC(C)Nc1cccnc1N1CCN(C(=O)c2cc3cc(NS(C)(=O)=O)ccc3[nH]2)CC1`: the Potency result was “inactive”.

`O=C(O)CCc1nc2ccccc2[nH]1`: the Potency entry was “inactive”.

With `CC(=O)Oc1ccc(C)cc1`, the Potency entry is “inactive”.

Take `CCN(CC)CCOC(=O)C1(c2ccccc2)CCCC1`: the Potency entry was “inactive”.

On to `CC(C)CCCC(C)N` (centres undefined), for which the Potency entry was “inactive”.

On to `CC(=O)OCC(=O)[C@H]1CC[C@H]2[C@@H]3CCC4=CC(=O)CC[C@]4(C)[C@H]3CC[C@]12C`, for which the Potency entry was “inactive”.
